More than one record can exist for a structure, and the calls need not agree. The source made the active and inactive calls. Calls come from the whole dose curve. Positions of bridges follow the written chain, without caps; N, C: chain ends. Non-standard residues stand in square brackets, D forms with d. Residues, ends and D or L forms follow the SMILES beside them. hArg = N=C(N)NCCCC[C@H](N)C(=O)O; Mpa = O=C(O)CCS
target: Acetylcholinesterase (Homo sapiens) (UniProt P22303); test: Acetylcholinesterase (AChE) small molecule antagonists: enzyme-based qHTS assay (AID 1347397); conditions: Potency: AChE enzyme activity inhibition; outcome: AChE enzyme activity inhibition; series mostly up to 115 µM; activity change, negative = inhibition: at the top concentration; note: nearly all actives have a fitted effect of over 55% in size
Text: National Center for Advancing Translational Sciences [NCATS]
Division of Preclinical Innovation [DPI]
U.S. Environmental Protection Agency [EPA]
National Institutes of Environmental Health Sciences [NIEHS]
National Toxicology Program [NTP]
U.S. Food and Drug Administration [FDA]
Acetylcholinesterase (AChE) is the primary cholinesterase in the body that hydrolyzes a key neurotransmitter, acetylcholine. Inhibition of AChE activity can lead to neurotoxicity. The known inhibitors include organophosphorous pesticides (OP), chemical warfare agents, drugs, and various phytochemicals.
An enzyme-based assay with the recombinant human AChE and Amplite Colormetric acetylcholinesterase assay kit (AAT Bioquest, Sunnyvale, CA) was used to evaluate the chemicals in the Tox21 10K library that inhibit AChE activity. The assay uses 5, 5-dithiobis-(2-nitrobenzoic acid) (DTNB) to quantify the thiocholine produced from the hydrolysis of acetylthiocholine by AChE.
Tox21 Assay Protocol Summary:
For the enzyme-based AChE assay, recombinant human AChE (50 mU/mL) in 4 uL/well was dispensed into black, clear-bottom 1536-well plates using a Multidrop Combi dispenser (Thermo Scientific, MA). Then, 23 nL of compound or DMSO (vehicle control) was transferred into the assay plates by a Pintool Station (Wako Automation, CA). The plates were incubated for 30 min at room temperature, followed by the addition of 4 uL of colorimetric detection cocktail solution (DTNB, acetylthiocholine) into each well using a Flying Reagent Dispenser (Beckman Coulter, CA) and then 10 min incubation at room temperature.
% is set by controls: 0 for no effect and ±100 for the full control effect; potency is the fitted concentration of half-maximal effect.

Acetylcholinesterase (Homo sapiens), sequence (P22303 whole entry, looked up): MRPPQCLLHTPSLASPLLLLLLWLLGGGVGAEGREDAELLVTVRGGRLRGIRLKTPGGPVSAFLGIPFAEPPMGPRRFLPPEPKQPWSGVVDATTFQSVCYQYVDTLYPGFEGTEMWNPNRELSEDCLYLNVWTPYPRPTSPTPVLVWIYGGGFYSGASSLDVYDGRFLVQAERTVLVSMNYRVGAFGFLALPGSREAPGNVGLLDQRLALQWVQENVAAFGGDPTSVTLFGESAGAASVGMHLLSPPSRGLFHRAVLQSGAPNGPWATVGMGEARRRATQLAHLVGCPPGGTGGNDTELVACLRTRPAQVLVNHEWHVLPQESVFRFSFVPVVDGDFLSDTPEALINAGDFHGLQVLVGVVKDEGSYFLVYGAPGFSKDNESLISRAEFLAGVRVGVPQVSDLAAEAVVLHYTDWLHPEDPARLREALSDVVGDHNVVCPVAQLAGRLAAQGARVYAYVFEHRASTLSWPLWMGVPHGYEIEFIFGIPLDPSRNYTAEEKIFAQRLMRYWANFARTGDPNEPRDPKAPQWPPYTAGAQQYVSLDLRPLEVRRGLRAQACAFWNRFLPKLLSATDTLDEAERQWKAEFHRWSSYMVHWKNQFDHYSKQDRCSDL

Compound | activity change, negative = inhibition | Potency
C/C(=C(\CCO)SS/C(CCO)=C(\C)N(C=O)Cc1cnc(C)nc1N)N(C=O)Cc1cnc(C)nc1N | -0.407% [at 53 µM] (inactive) | –
CC(C)OC(=O)C(O)(CC(=O)O)CC(=O)O | -0.207% (inactive) | –
CC(C)(c1ccccc1)c1ccc(Nc2ccc(C(C)(C)c3ccccc3)cc2)cc1 | – | inactive
CCOc1cc(NC(C)=O)ccc1C(=O)OC | 1.22% [at 53 µM] (inactive) | –
CSc1ccc(O)cc1C | 2.04% (inactive) | –
Nc1ncn([C@@H]2O[C@H](CO)[C@@H](O)[C@H]2O)c(=O)n1 | – | inactive
CCCCC1(COC(=O)CCC(=O)O)C(=O)N(c2ccccc2)N(c2ccccc2)C1=O | – | inactive
NC(=O)Cn1c(=O)cc(CCN2CCN(c3nccc4sccc34)CC2)c2ccc(F)cc21 | -19.3% (inactive) | –
CC(C)C(=O)OCCOc1ccccc1 | 0.0657% (inactive) | –
O=C(NO)C1(NS(=O)(=O)c2ccc(Oc3ccc(F)cc3)cc2)CCOCC1 | -0.263% (inactive) | –
CC(=O)C1(C)CC2=C(CCCC2(C)C)CC1C (stereo not given) | – | inactive
Cc1onc(-c2ccccc2Cl)c1C(=O)N[C@@H]1C(=O)N2[C@@H]1SC(C)(C)[C@@H]2C(=O)O | -0.434% [at 53 µM] (inactive) | –
CC12CCC(CC1=O)C2(C)C (stereo not given) | -0.0014% (inactive) | –
NC(=O)[C@@H]1CSSCCC(=O)N[C@@H](CCCCN=C(N)N)C(=O)NCC(=O)N[C@@H](CC(=O)O)C(=O)N[C@@H](Cc2c[nH]c3ccccc23)C(=O)N2CCC[C@H]2C(=O)N1 ([Mpa][hArg]GDWPC-NH2; disulfide 1-7) | 0.236% [at 53 µM] (inactive) | –
Cc1ccc([N+](=O)[O-])c(C)c1 | – | inactive
CCCCCNCCCCC | – | inactive
O=C(O)CCNC(=O)c1ccccc1 | 0.459% [at 53 µM] (inactive) | –
Brc1c2ccccc2cc2ccccc12 | 0.39% (inactive) | –
O[C@@H]1CO[C@H]2[C@@H]1OC[C@@H]2O | 0.554% [at 53 µM] (inactive) | –
CCCCCCC=O | – | inactive

Compound | activity change, negative = inhibition | Potency
Cc1cc(NS(=O)(=O)c2ccc(N)cc2)nc(C)n1 | 0.693% [at 53 µM] (inactive) | –
OCCc1ccccn1 | 0.384% (inactive) | –
CC1=CC[C@H]2C[C@@H]1C2(C)C | – | 63.9 µM (active) and inactive
C1=CCCC1 | -0.273% (inactive) | –
CC1(C)C(=O)N(Cl)C(=O)N1Cl | – | inactive
CC(=O)CC(=O)Nc1ccc(S(=O)(=O)O)cc1 | 0.63% (inactive) | –
CCOC(=O)OC(C)OC1=C(C(=O)Nc2ccccn2)N(C)S(=O)(=O)c2ccccc21 (stereo not given) | -0.54% [at 53 µM] (inactive) | –
CC1(C)Cc2cccc(N)c2O1 | -0.207% (inactive) | –
Cc1cc2c(C(C)C)c(O)c(O)c(C=O)c2c(O)c1-c1c(C)cc2c(C(C)C)c(O)c(O)c(C=O)c2c1O | -1.46% [at 53 µM] (inactive) | –
CCCCCCCC/C=C\CCCCCCCC(N)=O | -1.08% (inactive) | –
CCCCCC[C@@H](O)C/C=C\CCCCCCCC(=O)OC | -1.77% (inactive) | –
CC(C(=O)O)c1ccc2c(c1)CC(=O)c1ccccc1S2 (stereo not given) | 0.945% [at 53 µM] (inactive) | –
O=c1n(CC2CO2)c(=O)n(CC2CO2)c(=O)n1CC1CO1 (stereo not given) | – | inactive
COc1ccc(OC)c(NC(=O)CC(C)=O)c1 | -0.379% (inactive) | –
COc1cc(Cc2cnc(N)nc2N)cc(OC)c1OC | – | inactive
CCN(CC)c1ccc(C(=C2C=CC(=[N+](CC)CC)C=C2)c2ccc(S(=O)(=O)O)cc2S(=O)(=O)[O-])cc1 | 29.6% (inactive) | –
CC1(C)[C@@H]2CC[C@]3(C2)[C@@H]1C(=O)CCC3(C)C | -2.75% (inactive) | –
COc1cc2c(cc1OC)[C@@H]1CC(=O)[C@@H](CC(C)C)CN1CC2 | -1.15% [at 53 µM] (inactive) | –
O=C1NC(c2ccccc2)(c2ccccc2)C(=O)N1COP(=O)(O)O | -0.945% [at 53 µM] (inactive) | –
CC(=O)C(C)C | – | inactive

— PubChem BioAssay (Tox21)
